# Assay results: article PMC4336329 (PLoS ONE, 2015)
# In all, about 310,000 compounds went through this assay and about 14,000 (4.5%) showed an effect of 50% or more. The effect is printed as a negative number. For the sample, strong results were picked, then their nearest neighbours and some compounds at random.
# Target: human ether-à-go-go-related gene (hERG) potassium channel (human, UniProt Q12809)
# Experiment: primary screen, population patch clamp on CHO cells stably expressing hERG; higher = less effect of the substance
# 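Note: peak tail current of the secondary pulse compared with the same well before compound.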
# Sequence of human ether-à-go-go-related gene (hERG) potassium channel (Q12809 whole entry, looked up): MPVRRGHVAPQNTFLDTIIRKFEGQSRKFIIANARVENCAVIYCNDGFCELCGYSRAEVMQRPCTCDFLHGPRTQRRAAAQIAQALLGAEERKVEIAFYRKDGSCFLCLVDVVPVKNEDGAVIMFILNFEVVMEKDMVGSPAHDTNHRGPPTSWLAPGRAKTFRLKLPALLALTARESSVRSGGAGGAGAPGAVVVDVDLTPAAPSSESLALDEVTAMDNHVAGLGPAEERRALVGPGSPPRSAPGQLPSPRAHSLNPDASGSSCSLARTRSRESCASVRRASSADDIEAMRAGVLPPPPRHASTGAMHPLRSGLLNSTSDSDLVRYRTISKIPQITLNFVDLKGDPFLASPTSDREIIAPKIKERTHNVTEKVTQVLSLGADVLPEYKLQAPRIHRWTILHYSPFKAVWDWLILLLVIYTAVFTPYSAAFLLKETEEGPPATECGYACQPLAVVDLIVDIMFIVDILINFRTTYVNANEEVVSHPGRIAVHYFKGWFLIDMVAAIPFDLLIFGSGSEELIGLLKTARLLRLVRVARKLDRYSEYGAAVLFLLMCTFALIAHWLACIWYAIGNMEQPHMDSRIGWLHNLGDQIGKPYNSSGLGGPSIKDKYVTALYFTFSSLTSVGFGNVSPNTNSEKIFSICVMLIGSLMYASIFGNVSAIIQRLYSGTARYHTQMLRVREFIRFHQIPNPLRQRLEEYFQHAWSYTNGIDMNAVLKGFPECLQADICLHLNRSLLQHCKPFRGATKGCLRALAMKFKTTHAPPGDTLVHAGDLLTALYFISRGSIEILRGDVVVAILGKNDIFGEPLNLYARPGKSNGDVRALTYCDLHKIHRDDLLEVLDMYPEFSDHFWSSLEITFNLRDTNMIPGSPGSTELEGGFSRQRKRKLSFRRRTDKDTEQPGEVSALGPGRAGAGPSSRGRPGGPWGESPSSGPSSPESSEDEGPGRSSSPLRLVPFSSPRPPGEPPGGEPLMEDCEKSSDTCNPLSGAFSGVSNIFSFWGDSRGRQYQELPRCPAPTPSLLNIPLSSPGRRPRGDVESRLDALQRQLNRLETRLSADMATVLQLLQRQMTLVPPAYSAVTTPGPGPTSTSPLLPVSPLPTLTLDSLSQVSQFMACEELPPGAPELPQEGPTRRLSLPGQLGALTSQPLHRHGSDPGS
row,Structure (SMILES),"hERG current change (%, negative = inhibition) at 10uM [%]"
1,CCn1nnc(NC(=O)c2ccc(-c3ccc(Cl)cc3)o2)n1,-53.5
2,O=C(CNC(=O)c1ccco1)OCC(=O)c1ccc([N+](=O)[O-])cc1,11.9
3,COc1ccc(NS(=O)(=O)c2cc(-c3cnc(C4CC4)o3)ccc2C)cc1,6.02
4,CCN(CC)S(=O)(=O)c1ccc(N2Cc3ccccc3C2=N)cc1,-40.5
5,CC1(C)CC(=O)C=C(Nc2ccc3c(c2)OCCO3)C1,17.7
6,O=C(Cc1ccccc1[N+](=O)[O-])Nc1ccccc1C(=O)N1CCCC1,23.2
7,CCN1CCN(CCCCSc2ccccc2)CC1.O=C(O)C(=O)O,-28.3
8,O=C(c1ccc(Cl)c(S(=O)(=O)N2CCCCCC2)c1)N1CCCC(C(F)(F)F)C1 (centres unmarked),-58.9
9,Cc1ccc(NC(=O)CCN2C(=O)c3ccccc3C2=O)cc1C,4.19
10,Cc1cc(C)c(NC(=S)NCC2CCN(C(C)c3ccccc3)C2)c(C)c1 (centres unmarked),-22.4
11,CCOC(=O)c1c(C)nc(-c2ccccc2)nc1NC(=O)CC,1.29
12,COc1ccc(S(=O)(=O)N2CCN(C(=S)Nc3ccc(S(N)(=O)=O)cc3)CC2)cc1,15.7
13,CSc1ncc(F)c(N(CCO)CCO)n1,10.5
14,O=C(c1ccc2c(c1)N(Cc1ccccc1)CCS2)N1CCCCC1,-32.9
15,CCC1CCCCN1C(=S)NC1CCCCC1 (centres unmarked),17.2
16,O=C(NNC(=O)C1CC1)Nc1ccc(Cl)cc1,6.38
17,CCOc1ccc(CCNC(=O)CS(=O)Cc2nc(-c3ccccc3Cl)oc2C)cc1OCC (centres unmarked),-10.7
18,CCCC(c1nnnn1Cc1ccco1)N1CCN(c2ccccc2)CC1.Cl (centres unmarked),-19.6
19,CN(C)C(CNC(=O)c1ccccc1C(F)(F)F)c1ccco1 (centres unmarked),7.83
20,Cc1cc(NC(=O)CSc2nc3sc4c(c3c(=O)n2C)CCCC4)no1,7.47

row,Structure (SMILES),"hERG current change (%, negative = inhibition) at 10uM [%]"
1,CCOC(=O)c1ccc(N2CCN(C(=O)c3ccccc3)CC2)c(NC(=O)c2ccco2)c1,-71.5
2,COc1cccc(CNC(=O)CCC2CCCN(Cc3cc(Cl)ccc3O)C2)c1 (centres unmarked),-60.6
3,COc1ccccc1NC(=O)CSc1c2c(nc3ccccc13)CCC2,-26.3
4,Cc1cccc(C(=O)Nc2ccccc2SCC(=O)Nc2ccc(C)c(Cl)c2)c1,28.5
5,Cc1cccc(C)c1OCC(O)CNS(=O)(=O)c1ccccc1C(=O)N1CCCCC1 (centres unmarked),-10.9
6,CCC(OC(=O)c1ccco1)C(=O)NCc1ccc(OC)cc1 (centres unmarked),-8.67
7,CSc1ccc(CN2CCN(CC=C(C)C)C(CCO)C2)cc1 (centres unmarked),-46.2
8,Cc1ccc(C(=O)N/C(=C\c2ccc(-c3ccccc3[N+](=O)[O-])o2)C(=O)NCCN(C)C)cc1,-55.4
9,COc1ccc(OC)c(N=Cc2c(O)c3ccccc3oc2=O)c1,12.9
10,COC(=O)c1c(C)n(-c2ccc(C)cc2)c2ccc(O)cc12,-3.54
11,CCOC(=O)c1c(CN2CCOCC2)n(-c2ccccc2)c2cc(Br)c(OC)cc12,3.27
12,CCCNC(=O)C1CCN(c2cc(-c3ccccc3)nc3ncnn23)CC1,-75.8
13,CCC(CC)C(=O)c1c[nH]c(C(=O)O)c1,19.6
14,CCN(CC)CCN(C(=O)c1cc2ccccc2cc1OC)c1nc2ccc(OC)cc2s1.Cl,-13.4
15,CCN1CCN(C(CNS(=O)(=O)c2ccccc2)c2cccnc2)CC1 (centres unmarked),-39.2
16,Cn1nccc1C(=O)N(CCN1CCCCC1)CC1CCCN(C2CCCC2)C1 (centres unmarked),-2.29
17,COc1ccc(OC)c(NC(=O)CSc2ccc3nnc(-c4ccccn4)n3n2)c1,-69
18,O=S1(=O)CCN(OCc2ccc(F)cc2Cl)CC1,34.4
19,Cc1ccc2c(c1)NC(=O)C(CC(=O)NCCN(CC(C)C)CC(C)C)O2 (centres unmarked),-24.7
20,COc1ccc2cc(C(=O)C3CCCN(C(=O)c4cccnc4)C3)ccc2c1 (centres unmarked),-25.1

row,Structure (SMILES),"hERG current change (%, negative = inhibition) at 10uM [%]"
1,O=C(COC(=O)C1(c2ccc(Cl)cc2)CCCC1)N1CCc2ccccc21,-1.16
2,COc1cc(Br)cc(CN2CCN(C/C=C/c3ccccc3)CC2)c1O,-32.1
3,CC(=O)c1cccc(CN2CCC(C(=O)Nc3ccc(-c4cccc(C)c4)cc3)CC2)c1,2.59
4,C=CCn1c(COc2ccccc2)nc2ccccc21,-7.62
5,COc1ccc(/C=C/C(=O)c2ccc[nH]2)c(OC)c1OC,-4.89
6,O=C(CCC(=O)N1CCN(c2ccc(F)cc2)CC1)c1ccc(F)cc1,-69.4
7,CCn1c(N2CCN(CC(=O)c3c(C)n(C)c4ccc(OC)cc34)CC2)nc2c1c(=O)[nH]c(=O)n2C,3.19
8,O=C(COc1cccc2c1CCN(Cc1ccccc1F)C2=O)N1CCCCC1,-43.4
9,CCOc1ccc(CNCCc2ccc3c(c2)OCO3)cc1,-77.2
10,CCCCN(C)C(=O)c1nc2ccccn2c1CN1CCN(c2ccccn2)CC1,-7.16
11,COc1ccc(Br)cc1S(=O)(=O)N(CC(=O)N1CCOCC1)c1ccccc1,-47
12,C/C=C(\C)C(=O)NCCN1C2=NC[C@@H](Cc3ccccc3)N2C[C@H]1Cc1ccc(O)cc1,12.8
13,CSc1ccc(CN(C)C(=O)CSCC(=O)Nc2ccc(C)cc2)cc1,-73
14,COc1cc(/C=N/Nc2ncc(C(F)(F)F)cc2Cl)cc(OC)c1O,-64.8
15,O=C(COC(=O)C1CCN(C(=O)c2ccc(Cl)cc2)CC1)c1ccco1,-26.2
16,CCc1ccc2nc(Nc3nc(COC)cc(=O)[nH]3)nc(C)c2c1,-73.3
17,Cc1nc2cc(NC(=O)NCc3ccco3)ccc2o1,9.7
18,CCC[C@@H]1CCCO[C@@](C(=O)NCc2ccccn2)(C(F)(F)F)C1,-1.97
19,N#CCCN(C(=O)Nc1ccc(Cl)c(Cl)c1)c1ccccc1,-0.506
